Results taken from PubChem BioAssay (NCI).
Compounds without any hit were thinned out: in the full panel of roughly 83,000, 20% have a hit.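 Testing used 96-well plates and a 48-hour single-concentration exposure. Example: -40 means 40% of the starting cells died.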 A number with no mark means an inactive call. The source made the active and inactive calls. How the source made its calls: active means growth percent below 10; inactive means the rest.

Experiments:
Experiment in all cases: NCI-60 one-dose screen, 48 h (100 = growth as untreated, 0 = no growth, -100 = all killed)
Settings in all cases: 10 µM unless noted
[1] = tested on: DU-145 prostate
[2] = tested on: K-562 leukemia
[3] = tested on: MALME-3M melanoma
[4] = tested on: MDA-MB-231 breast
[5] = tested on: RXF 393 renal
[6] = tested on: SF-268 CNS
[7] = tested on: SF-295 CNS
[8] = tested on: SF-539 CNS
[9] = tested on: UACC-257 melanoma
[10] = tested on: M14 melanoma

| Structure (SMILES) | growth [1] [%] | growth [2] | growth [3] | growth [4] | growth [5] | growth [6] [%] | growth [7] | growth [8] | growth [9] | growth [10] |
| --- | --- | --- | --- | --- | --- | --- | --- | --- | --- | --- |
| CC(c1ccccc1)N1C(=O)CSC1=S (stereo not given) | 26.9 | 5.61% (active) | 79.3% | 29.9% | -25% (active) | 24.9 | 101% | -59.7% (active) | 55.3% | 28.7% |
| CC(=O)C[n+]1ccc(C)cc1Sc1ccccc1C | 98.1 | 102% | 102% | 89.3% | 134% | 93 | 96.8% | 88.5% | 97.8% | 90.7% |
| CCCC(=O)c1cccs1 | 109 | 112% | 107% | 104% | 102% | 105 | 95.7% | 93.7% | 92.5% | 105% |
| NC(=S)N/N=C/c1ccc(Cl)cc1 | 120 | 92.8% | 109% | 111% | 97.4% | 109 | 97.4% | 106% | 91.7% | 108% |
| CCCCCCCCCCCCSC1=C(Cl)C(=O)C(OC)=C(OC)C1=O | 60.2 | 28.2% | 12.5% | 55.5% | 34.1% | 46.1 | 38.3% | 41.5% | 26.8% | 64.1% |
| Nc1ncc([N+](=O)[O-])cn1 | 104 | 108% | 103% | 98.4% | 110% | 98.4 | 105% | 105% | 84.7% | 100% |
| CC1(C)OC(=O)CC1=O | 109 | 92.2% | 105% | 104% | 103% | 103 | 106% | 102% | 89.4% | 93.9% |
| C=CC(C)(C)n1cc(C2=C(O)C(=O)C(c3cn(C(C)(C)C=C)c4ccccc34)=C(O)C2=O)c2ccccc21 | 92.9 | 79.5% | 90.6% | 92.6% | 93.2% | 74.7 | 83.5% | 76.6% | 94% | 69.9% |
| CC(CCC#N)(CCC#N)C(=O)c1ccccc1 | 106 | 104% | 114% | 109% | 98.6% | 112 | 113% | 115% | 106% | 115% |
| CCCCOC(=O)c1ccc(NC(=O)CCl)cc1 | 78.3 | 5.65% (active) | -67.5% (active) | 7.83% (active) | 89.5% | 35.7 | 90% | 69.9% | 75.5% | 51.2% |
| C=CC(C)C(C)(C)O (stereo not given) | 105 | 94% | 107% | 103% | 105% | 95.3 | 102% | 105% | 109% | 102% |
| CC1(C)CC(=O)C=C(N)C1 | 128 | 146% | 155% | 104% | 94.4% | 110 | 98.7% | 127% | 87.2% | 102% |
| CCCCCCCCCCC(=O)CCCCCCCCCC | 111 | 103% | 99.1% | 119% | 113% | 108 | 93.7% | 98.1% | 101% | 99.9% |
| O=C(O)C1CCCN1C(=O)OCc1ccccc1 (stereo not given) | 118 | 99.1% | 108% | 128% | 139% | 107 | 107% | 107% | 105% | 99.1% |
| COc1ccc2c(Cl)cc(NC(=O)Nc3c(C)cccc3C)nc2c1 | 82.6 | 72.6% | -1.2% (active) | 62.7% | 36.3% | 81.1 | 0.445% (active) | 90.1% | 76.8% | 85.6% |
| CC(C)N(CCCC#N)C(C)C | 107 | 104% | 109% | 102% | 103% | 103 | 100% | 97.9% | 89.2% | 107% |
| Clc1ccc(-c2noc(/C=C\c3ccccc3)n2)cc1 | 108 | 94.6% | 95% | 109% | 104% | 106 | 89.9% | 101% | 104% | 101% |
| CCC(/C=C\C(C)=O)CC | 111 | 113% | 98.4% | 103% | 97.8% | 106 | 104% | 100% | 94.8% | 104% |
| COc1ccc(Nc2cc(Cl)ccc2C(=O)O)cn1 | 110 | 100% | 157% | 109% | 126% | 103 | 138% | 105% | 40.3% | 102% |
| C/C(Cc1ccccc1)=N\O | 109 | 88.6% | 110% | 113% | 112% | 101 | 117% | 108% | 107% | 105% |
| CCOC(=O)Nc1nccs1 | 109 | 119% | 97.3% | 87% | 108% | 117 | 108% | 101% | 98% | 106% |
| CCOc1ccc(NC(=S)N2CCC(CCCC3CCN(C(=S)Nc4ccc(OCC)cc4)CC3)CC2)cc1 | 95.9 | 61.5% | 80.1% | 92.4% | 110% | 83.1 | 84.6% | 106% | 83.1% | 97.9% |
| CN(CCCN(C)CCC1CCCCC1)CCC1CCCCC1 | 83.8 | -57.5% (active) | -74.7% (active) | -3% (active) | -4.36% (active) | 84.2 | 27.1% | -57.7% (active) | -66.3% (active) | -100% (active) |
| C=COC(=O)C(C)(C)C | 110 | 103% | 95.5% | 113% | 105% | 103 | 93.1% | 102% | 107% | 107% |
| Cc1cc(C)cc(OCC(=O)O)c1 | 111 | 93.3% | 92.3% | 106% | 135% | 114 | 96.5% | 96.2% | 100% | 102% |
| CC(=O)c1cccc(N(C)S(=O)(=O)c2ccc(C)cc2)c1 | 98.2 | 47.8% | 84% | 93.1% | 116% | 93 | 93.2% | 79.1% | 94.7% | 77.6% |
| O=S(=O)(OCCOS(=O)(=O)c1ccccc1)c1ccccc1 | 100 | 96.4% | 86% | 111% | 96% | 92.6 | 102% | 102% | 97.2% | 92.3% |
| O=C(Nc1cccc(Cl)c1)c1ccc(Cl)cc1Cl | 99.3 | 90.9% | 96.6% | 97.9% | 110% | 96.2 | 94.6% | 103% | 99.7% | 93.7% |
| CCOC(=O)c1ccc(NC(C)=O)o1 | 111 | 84.3% | 107% | 105% | 102% | 100 | 98.5% | 105% | 80.2% | 106% |
| CCCCCC(=O)OCCC1CCCCC1 | 98.2 | 107% | 84.1% | 114% | 104% | 93 | 108% | 97.8% | 95.9% | 94% |
